This note sets out measurements from PubChem BioAssay AID2284128 (EPA ToxCast).

Calls of active or inactive are those of the source. The calls were made as follows: active = hit-call score of the fitted dose curve at least 0.9, where 1 is the maximum; inactive = score below 0.9.

In the assay the target is human Phosphatase (PTEN), PTEN (gene 5728) (UniProt P60484). The assay is described as follows: ERF_TW_ENZ_hPTEN: Eurofins (ERF) Enzymatic LeadHunter Assay for human Phosphatase (PTEN). As for the experimental part: ERF_TW_ENZ_hPTEN is a biochemical, single-readout assay that uses extracted gene-proteins in a cell-free assay. Measurements were taken 1 hour after chemical dosing in a 96-well plate. See PTEN Human Phosphatase Enzymatic Assay, Panlabs.ERF_TW_ENZ_hPTEN is an assay component calculated from the ERF_TW_ENZ_hPTEN assay. It is designed to measure enzyme activity using a type of enzyme reporter as detected by fluorescence intensity with spectrophotometry technology.Data from the assay component ERF_TW_ENZ_hPTEN was analyzed at the assay endpoint, ERF_TW_ENZ_hPTEN, in the positive analysis fitting direction relative to DMSO as the negative control and baseline of activity. Using a type of enzyme reporter, loss-of-signal activity can be used to understand changes in enzymatic activity as they relate to gene PTEN. To generalize the intended target to other relatable targets, this assay endpoint is annotated to the phosphatase intended target family, where the subfamily is dual-specific phosphatase.
Sequence of human Phosphatase (PTEN), PTEN (gene 5728) (P60484 whole entry, looked up): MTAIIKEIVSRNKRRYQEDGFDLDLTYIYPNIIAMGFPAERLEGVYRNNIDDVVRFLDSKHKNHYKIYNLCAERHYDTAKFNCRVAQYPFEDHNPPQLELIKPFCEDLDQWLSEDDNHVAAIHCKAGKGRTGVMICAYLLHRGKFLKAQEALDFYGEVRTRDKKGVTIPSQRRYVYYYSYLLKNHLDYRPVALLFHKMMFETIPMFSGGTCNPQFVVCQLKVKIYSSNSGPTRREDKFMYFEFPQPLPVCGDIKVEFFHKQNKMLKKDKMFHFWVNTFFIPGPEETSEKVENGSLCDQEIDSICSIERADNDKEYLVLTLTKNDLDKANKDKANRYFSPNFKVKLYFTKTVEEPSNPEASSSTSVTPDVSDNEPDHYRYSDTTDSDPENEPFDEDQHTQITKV
Human recombinant phosphatase PTEN expressed in E. coli is used. Test compound and/or vehicle is preincubated with 2 ug/ml enzymedouble dagger for 15 minutes at 37C in modified Tris-HCl buffer pH 8.5. The reaction is initiated by addition of 100 uM DiFMUP for 60 minutes. Determination of the amount of DiFMU formed is read spectrofluorimetrically at 358 nm/450 nm. […]
As a reminder, the AC50 is the midpoint of the concentration-response curve, whichever way the signal moves. Regarding `O=C(/C=C/c1ccc(O)cc1)CC(=O)/C=C/c1ccc(O)cc1`, the AC50 was 5 µM (active).
